DAX1 inh-1: inhibitors of DAX1 repression of SF-1 activated StAR promoter; HEK293T StAR-luciferase reporter, SF-1/DAX-1 repression relief; inhibition, % at 6.8 µM; hit rate 1.1% among 370,000; AID 652010;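 active = inhibition above the mean over all tested compounds plus 3 SD, cut at about 3.6% in these data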;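 note: higher inhibition means more luminescence from relief of DAX-1 repression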
DAX1 inh-2: NR0B1 (DAX1) inhibition. HEK293 Gal4-DAX1 luciferase reporter, luminescence. inhibition, % at 6.75 µM. hit rate 0.99% among 340,000. P51843;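 active = inhibition above the mean over all tested compounds plus 3 SD, cut at about 4.2% in these data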;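 note: inhibition shows as a rise in luminescence from relieved DAX1 repression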
Target sequence (P51843 207-470 limits assumed): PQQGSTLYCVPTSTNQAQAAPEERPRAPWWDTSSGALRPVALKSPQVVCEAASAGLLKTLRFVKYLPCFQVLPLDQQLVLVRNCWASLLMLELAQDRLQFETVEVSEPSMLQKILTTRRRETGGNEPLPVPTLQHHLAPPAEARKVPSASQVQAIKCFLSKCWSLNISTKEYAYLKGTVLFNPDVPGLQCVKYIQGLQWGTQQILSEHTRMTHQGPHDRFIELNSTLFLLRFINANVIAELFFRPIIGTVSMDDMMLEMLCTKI
hcDAF12 agonist: activators of H. contortus DAF-12 nuclear receptor; HEK293 hcDAF-12 lit1-tk-luc reporter, luminescence; 0% DMSO, 100% Δ7-dafachronic acid; activation, % at 6.8 µM; hit rate 1.4% among 370,000;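 active = activation above the mean of all tested compounds plus 3 SD, cut at about 5.5% in these data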
hgDAF12 agonist: hgDAF-12 agonism, primary luciferase screen. HEK293 GAL4-hgDAF12 UAS-luciferase reporter, agonist luminescence; normalized to butyrate control. activation, % at 6.8 µM. hit rate 1.8% among 370,000;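 active = activation above a cutoff set at the mean of all screened compounds plus 3 SD, cut at about 10% in these data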
SMARCA2 activ: activators of SMARCA2 function; MG213 cells, MMTV-luciferase reporter, dexamethasone, overnight; activation, % at 9.1 µM; hit rate 1% among 370,000; AID 652017; in the data active = activation above about 7.8%
ssDAF12 agonist: activates DAF-12 receptor from parasite S. stercoralis. hit rate 1% among 370,000. AID 652126. activation, % at 6.8 µM. HEK293 ssDAF-12/GRIP1 lit1-tk-luc reporter, luminescence; % of 3 µM dafachronic acid response;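 active = activation above the mean over all tested compounds plus 3 SD, cut at about 0.9% in these data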
Large screens that a line does not name were inactive. Hits are enriched below; roughly 4.8% of the tested compounds scored in any of these assays.

CC(=O)Nc1ccc(C(=O)c2ccccc2)cc1	none
Cn1c(C(C#N)C(=O)Cc2cccc3ccccc23)nc2ccccc21 (stereo unspecified)	none
CCOC(=O)CSC1=NC(=O)/C(=C/c2ccc(OC)cc2)S1	none (no result: DAX1 inh-1, hcDAF12 agonist, hgDAF12 agonist, SMARCA2 activ, ssDAF12 agonist)
CCOc1ccc(C(=O)Nc2ccc(C(F)(F)F)n(C)c2=O)cc1	none
Cc1cccc(C(=O)NCC(=O)NNC(=O)c2ccccc2O)c1	hcDAF12 agonist 6.1
CC(=O)c1ccc(NC(=O)C2CCCC2)cc1	DAX1 inh-2 6.0
Cc1ccc(C(=O)C=CC=Cc2ccccc2)cc1	DAX1 inh-2 4.5
CCN(Cc1cn(Cc2ccccc2)nn1)S(=O)(=O)c1ccc(F)cc1Br	none (no result: DAX1 inh-2)
O=C(CCc1nnc(CCCc2ccccc2)o1)N1CCCCCC1	DAX1 inh-2 5.0
CCCOc1ccc(N2C(=O)CC(N(CCc3ccc(OC)c(OC)c3)C(=S)Nc3ccccc3)C2=O)cc1 (stereo unspecified)	none (no result: DAX1 inh-1, hcDAF12 agonist, hgDAF12 agonist, SMARCA2 activ, ssDAF12 agonist)
Cc1ccc(C(=O)/C=C/Nc2cccc(O)c2)cc1	none
Clc1cnc(N/N=C/c2cccs2)c(Cl)c1	ssDAF12 agonist 1.0
COc1ccc(C(=O)CCC(=O)O)cc1	none
CCOc1cccc(/C=N\NC(=O)c2cnccn2)c1O	none (no result: DAX1 inh-2)
Cc1ccc(S(=O)(=O)N(C)CC(=O)N2CCN(Cc3ccccc3)CC2)cc1	DAX1 inh-2 5.0
OC(c1ccccc1)(c1ccccc1)C1CCN(CCCOc2cccc(C(F)(F)F)c2)CC1	none (no result: DAX1 inh-2)
N#Cc1ccc(C=NN2CCCCCC2)cc1	DAX1 inh-1 3.8
O=C(NCCc1ccccc1F)c1ccc2c(c1)ncn2C1CCCCC1	none (no result: DAX1 inh-2)
CCCN1CCS(=O)(=O)N(Cc2cn(Cc3ccc(F)cc3)nn2)C(C(=O)OC)C1 (stereo unspecified)	none (no result: DAX1 inh-2)
Cc1c(NC(=O)COC(=O)c2cccn2C)c(=O)n(-c2ccccc2)n1C	DAX1 inh-2 4.4
CC(=O)c1ccc(NC(=S)NCc2cccnc2)cc1	DAX1 inh-2 6.1
Cc1ccc(C(=O)O)cc1NC(=O)Nc1ccc2c(c1)OCO2	none
CCc1ccc(Nc2nnc(SCC(=O)Nc3ccc(C(=O)O)cc3)s2)cc1	DAX1 inh-1 3.7
O=C(c1ccc(Cl)cc1)c1oc2ccccc2c1CS(=O)c1ccc(Cl)cc1 (stereo unspecified)	none
O=C(Nc1nnc(-c2cccs2)o1)c1cccc(Oc2ccccc2)c1	none
O=[N+]([O-])c1cc(S(=O)(=O)Nc2ccccc2)ccc1Nc1ccccc1	ssDAF12 agonist 1.6
O=S1(=O)c2c(NCc3ccco3)cccc2Oc2ccccc2CN1Cc1cn(Cc2cccc(F)c2)nn1	none (no result: DAX1 inh-2)
CC(C)c1nnc(NC(=O)c2cccc(NC(=O)C(F)(F)F)c2)s1	hgDAF12 agonist 12
N#Cc1cnc(Nc2nc3ccccc3o2)nc1-c1ccccc1	none
N#Cc1cc2cc3c(cc2nc1N1CCCCC1)OCCO3	hcDAF12 agonist 6.2
O=C(/C=C/c1ccc(Cl)cc1)NC1CC2CCC1C2 (stereo unspecified)	hgDAF12 agonist 11.4
Cc1ccc(NC(=O)NNC(=O)c2cccs2)cc1	hcDAF12 agonist 5.8
COc1ccccc1NC(=O)OC1CCC12CCCCC2 (stereo unspecified)	none (no result: DAX1 inh-2)
O=C(O)Cn1c(=S)sc2ccccc21	ssDAF12 agonist 1.0
CCOc1cc(S(=O)(=O)NCC2OCCc3ccccc32)c(OCC)cc1-n1cnnn1 (stereo unspecified)	DAX1 inh-2 4.6
CN[C@H]1C[C@H]2c3[nH]c4c(-c5ccccc5)cccc4c3CCN2C[C@H]1[C@H](C)O	none (no result: DAX1 inh-2)
CCOC(=O)c1cnc(-c2ccccc2)nc1N1CCOCC1	none
COC(=O)[C@]12C[C@H](CC(=O)NCCCCc3ccccc3)C(=O)N(Cc3ccco3)C1=C[C@H](C(C)(C)C)O[C@@H]2C	none (no result: DAX1 inh-2)
O=C(Nc1ccc2c(c1)OCO2)C1CCCCC1	DAX1 inh-1 4.0
Cc1ccc(CN2CC=CS2(=O)=O)cc1	none (no result: DAX1 inh-2)
Cc1occc1-c1nnc(SCC(=O)Nc2ccccn2)o1	DAX1 inh-1 3.7
COc1ccccc1OC(=O)c1ccc(S(=O)(=O)N(C)C)cc1	DAX1 inh-2 5.2
CN(C)c1ccc(P(=O)(OCc2ccccc2)C(O)c2ccc(Cl)cc2)cc1 (stereo unspecified)	none
O=C(NCCc1ccccc1)c1cccs1	hgDAF12 agonist 11
O=C(NNC1CCN(Cc2ccccc2)CC1)c1ccccc1	hgDAF12 agonist 11
Cc1cccc(-c2cccc3c4c([nH]c23)[C@@H]2C[C@H](N(C)C(=O)NC3CCCCC3)[C@H]([C@H](C)O)CN2CC4)c1	none (no result: DAX1 inh-2)
COC(=O)C1=C(C)N(Cc2ccc(C(F)(F)F)cc2)C(=NCC2CC2)NC1c1ccccc1C(F)(F)F (stereo unspecified)	none (no result: DAX1 inh-2)
Cc1cc(C)n(-c2cc(N3CCN(S(=O)(=O)c4ccc5ccccc5c4)CC3)ccc2[N+](=O)[O-])n1	none
CN(C(=O)COC(=O)c1ccc2ccccc2n1)C1CCCCC1	ssDAF12 agonist 2.1
Cc1cccnc1NC(=S)NCCc1ccccc1	hgDAF12 agonist 11.5
O=C(/C=C/Nc1ccc(F)cc1)c1ccc(Br)cc1	hgDAF12 agonist 11
COC(=O)C1=C[C@@H]([C@@H](C)[C@H](OC)c2ccccc2Br)[C@@H]2OCCC[C@H]12	none (no result: DAX1 inh-2)
CC(=O)C1(C(=O)NC2CCCC2)CC(c2ccccc2C(F)(F)F)=NO1 (stereo unspecified)	none (no result: DAX1 inh-2)
COC(=O)[C@]12C[C@H](CC(=O)N3CCOCC3)C(=O)N(Cc3cccc4ccccc34)C1=C[C@H](C1CCCC1)O[C@@H]2C	none (no result: DAX1 inh-2)
Cc1ccc(S(=O)(=O)Nc2c(C(=O)O)[nH]c3ccccc23)cc1C	hcDAF12 agonist 5.8
CCC(=O)Nc1nc2ccc3nc(C)sc3c2s1	hgDAF12 agonist 11
O=[N+]([O-])CC(c1ccccc1)c1c[nH]c2ccccc12 (stereo unspecified)	ssDAF12 agonist 1.1 (no result: DAX1 inh-2)
C/C(=N\NC(=O)c1cccc([N+](=O)[O-])c1)c1ccncc1	none
COc1ccc(N2c3ccccc3CN(Cc3ccccc3)CC2Cc2cc(OC)c(OC)c(OC)c2)cc1 (stereo unspecified)	none
CSc1ccc(-c2nnn(Cc3ccccn3)n2)cc1	hgDAF12 agonist 12.2
CC(=O)C1=C(O)C(=O)N(c2ccc(O)cc2)C1c1ccccc1[N+](=O)[O-] (stereo unspecified)	none
CCCCOc1ccc(-c2[nH]ncc2C=O)cc1	DAX1 inh-2 5.1, hgDAF12 agonist 13
O=C(OCc1nc2ccccc2s1)c1ccc([N+](=O)[O-])o1	none (no result: DAX1 inh-1, hcDAF12 agonist, hgDAF12 agonist, SMARCA2 activ, ssDAF12 agonist)
Cc1ccccc1NC(=O)NCCc1c[nH]c2ccccc12	none
COc1ccc2c(n1)Sc1nc3ccccc3nc1N2	DAX1 inh-2 5.5
CCOc1cccc(C=NNc2nc(=O)cc(C(=O)OC)s2)c1O	none (no result: DAX1 inh-2)
Cc1n(-c2ccccc2)c2ccc(Cl)cc2[n+]1CCO	hgDAF12 agonist 12.4
CCCCn1c(N)c(N(CCOC)C(=O)COc2ccc(OCC)cc2)c(=O)[nH]c1=O	none

Assay outcomes as filed in PubChem.
